Data: paper PMC6664820, “Novel natural and synthetic inhibitors of solute carriers SGLT1 and SGLT2” (Pharmacology Research & Perspectives, 2019)
Out of some 1,900 compounds screened, about 40 (2%) showed an effect of 50% or more. The sample holds strong results, similar compounds and a random draw of the others, so the mix is not that of the screen. Residues, ends and D or L forms follow the SMILES beside them.

Each compound was assayed against human SGLT1 (hSGLT1) (human, UniProt P13866) (assay: primary screen, percent of control activity; higher = less effect of the substance). Settings: 50 µM.
Chain of human SGLT1 (hSGLT1) (P13866 whole entry, looked up): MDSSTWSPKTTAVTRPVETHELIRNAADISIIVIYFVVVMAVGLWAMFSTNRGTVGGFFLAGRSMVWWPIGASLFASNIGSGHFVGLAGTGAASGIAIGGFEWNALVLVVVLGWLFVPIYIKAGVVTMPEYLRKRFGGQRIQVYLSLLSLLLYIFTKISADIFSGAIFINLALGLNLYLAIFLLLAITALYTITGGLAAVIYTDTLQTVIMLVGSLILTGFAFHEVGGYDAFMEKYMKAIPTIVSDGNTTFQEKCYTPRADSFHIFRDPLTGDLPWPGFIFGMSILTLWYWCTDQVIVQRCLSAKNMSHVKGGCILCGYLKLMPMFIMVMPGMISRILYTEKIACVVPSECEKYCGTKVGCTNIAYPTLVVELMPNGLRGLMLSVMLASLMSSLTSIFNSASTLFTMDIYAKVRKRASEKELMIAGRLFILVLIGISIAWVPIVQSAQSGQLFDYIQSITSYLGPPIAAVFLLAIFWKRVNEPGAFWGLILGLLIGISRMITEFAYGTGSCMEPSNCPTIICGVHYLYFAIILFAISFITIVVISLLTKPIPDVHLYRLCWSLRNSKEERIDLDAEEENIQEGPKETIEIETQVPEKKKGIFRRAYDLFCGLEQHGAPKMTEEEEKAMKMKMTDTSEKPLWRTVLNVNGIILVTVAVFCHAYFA
Set-up: single well
Protocol: Two days before the assay, CHO‐wild type and CHO‐hSGLT1 cells were seeded in maintenance medium at 25 000 cells/well in clear‐bottom black 96‐well cell culture plates. Before the assay, cells were washed 3 times with 150 μL/well D‐glucose free DMEM with 0.3% (w/v) BSA. Library compounds at 50 μmol/L (singlicate) prepared in D‐glucose free DMEM with 160 μmol/L 1‐NBD‐glucose and 0.3% (w/v) BSA and negative controls (triplicate) were added at 100 μL/well and placed in a humidified incubator at 37°C with 5% CO2 for 90 minutes. Next, cells were washed 3 times with DMEM with 0.3% (w/v) BSA (150 μL/well). Care was taken to remove all medium after the last wash. Finally, 1‐NBD‐glucose was extracted from the cells by adding 10 μL/well isopropanol and orbital shaking for 5 minutes at 600 rpm, followed by incubation in the dark for 30 minutes. Fluorescence was measured on a Tecan Infinite M200 Microplate Reader (Tecan, Männedorf, Switzerland) with excitation at 445 nm and emission at 525 nm. The amount of 1‐NBD‐glucose taken up by the CHO‐wild type or CHO‐hSGLT1 cells in the presence or absence of test compounds was interpolated from 1‐NBD‐glucose calibration standards. The background uptake by CHO‐wild type was subtracted from the uptake by CHO‐hSGLT1. Background corrected uptake with test compound was expressed as a percentage of corrected uptake without test compound.

| SMILES | NORMALIZED SGLT1 ACTIVITY (%) |
| --- | --- |
| CO[C@@]1(NC(=O)C(C(=O)[O-])c2ccc(O)cc2)C(=O)N2C(C(=O)[O-])=C(CSc3nnnn3C)CO[C@@H]21.[Na+].[Na+] (stereo partly shown) | 97 |
| C=Cc1c(C)c2[n]3c1C=c1c(C)c(CC)c4[n]1[Cu]31[n]3c(c(C)c5c3C(=c3c(CCC(=O)[O-])c(C)c([n]31)=C2)C(C(=O)[O-])C5=O)C=4.[Na+].[Na+] (stereo not shown) | 94 |
| C[C@H]1O[C@@H](O[C@H]2[C@@H](O)C[C@H](O[C@H]3[C@@H](O)C[C@H](O[C@H]4CC[C@@]5(C)[C@H](CC[C@@H]6[C@@H]5CC[C@]5(C)[C@@H](C7=CC(=O)OC7)CC[C@]65O)C4)O[C@@H]3C)O[C@@H]2C)C[C@H](O)[C@@H]1O | 111 |
| O=P(O)(O)O.c1ccc(CN(CC2=NCCN2)c2ccccc2)cc1 | 87 |
| N#Cc1c(Cl)c(Cl)c(Cl)c(C#N)c1Cl | 76 |
| NS(=O)(=O)c1cc2c(cc1C(F)(F)F)NC(Cc1ccccc1)NS2(=O)=O (stereo not shown) | 125 |
| Cc1c(O)c(C(=O)CC(C)C)c2oc3c(C(=O)CC(C)C)c(O)c(C)c(O)c3c2c1O | 107 |
| CC(CN1c2ccccc2Sc2ccccc21)N(C)C.Cl (stereo not shown) | 87 |
| CCOP(=S)(OCC)SCn1c(=O)oc2cc(Cl)ccc21 | 57 |
| CC(=O)CC1CCCCN1.Cl (stereo not shown) | 86 |
| C[n+]1c2cc(N)ccc2cc2ccc(N)cc21.[Cl-] | 169 |
| CC1(C)CC[C@]2(C(=O)O)CC[C@]3(C)C(=CCC4[C@@]5(C)CC[C@@H](O)C(C)(C)C5CC[C@]43C)C2C1 (stereo partly shown) | 133 |
| O=C(/C=C/C=C/c1ccc2c(c1)OCO2)N1CCCCC1 | 87 |
| C=C[C@H]1CN2CC[C@H]1C[C@H]2[C@H](O)c1ccnc2ccccc12 | 77 |
| CC(C)=CCCC1(C)C=Cc2c(O)c3c(c(CC=C(C)C)c2O1)OC12C(=CC4CC1C(C)(C)OC2(C/C=C(/C)C(=O)O)C4=O)C3=O (stereo not shown) | 163 |
| COc1ccc(CCC(=O)c2c(O)cc(O[C@@H]3O[C@H](CO)C(O)[C@H](O)C3O[C@@H]3O[C@@H](C)[C@H](O)[C@@H](O)[C@H]3O)cc2O)cc1O (stereo partly shown) | 143 |
| Cc1cc(O)c2c(c1O)C(=O)c1c(O)cc(C)c(O)c1C2=O | 127 |
| COc1ccc(/C=C/c2cc(O)cc(O)c2)cc1 | 198 |
| CC(C)NC(=N)NC(=N)Nc1ccc(Cl)cc1.Cl | 130 |
| C[N+](C)(C)CCCCCC[N+](C)(C)C.[Br-].[Br-] | 95 |
| O=S(=O)(O)O.Oc1cccc2cccnc12 | 127 |

| SMILES | NORMALIZED SGLT1 ACTIVITY (%) |
| --- | --- |
| C[C@H]1CC2C3CCC4=CC(=O)C=C[C@]4(C)[C@@]3(F)[C@@H](O)C[C@]2(C)[C@@]1(O)C(=O)CO (stereo partly shown) | 241 |
| CCCCCCCCCCCCCCCCCC(=O)O.CC[C@H]1OC(=O)[C@H](C)[C@@H](O[C@H]2C[C@@](C)(OC)[C@@H](O)[C@H](C)O2)[C@H](C)[C@@H](O[C@@H]2O[C@H](C)C[C@H](N(C)C)[C@H]2O)[C@](C)(O)C[C@@H](C)C(=O)[C@H](C)[C@@H](O)[C@]1(C)O | 106 |
| CCCCCc1c2c(cc(O)c1C(=O)O)OC(=O)c1c(cc(OC)cc1C(=O)CCCC)O2 | 152 |
| CN(Cc1cc(Br)cc(Br)c1N)C1CCCCC1.Cl | 44 |
| COc1cc(-c2coc3cc(O[C@@H]4O[C@H](CO)[C@@H](O)[C@H](O)[C@H]4O)c(OC)c(O)c3c2=O)cc(O)c1OC | 111 |
| CN(C)CCC=C1c2ccccc2C=Cc2ccccc21.Cl | 50 |
| CN(C)CCCN1c2ccccc2Sc2ccc(C(F)(F)F)cc21.Cl | 62 |
| COc1ccc2c(=O)cc(-c3ccccc3OC)oc2c1 | 139 |
| CC1(C)CC[C@]2(C)CC[C@]3(C)C(=CCC4[C@@]5(C)CC[C@H](O)C(C)(C)C5CC[C@]43C)C2C1 (stereo partly shown) | 91 |
| C[C@H]1OC(n2cc(F)c(=O)[nH]c2=O)C(O)[C@@H]1O (stereo partly shown) | 112 |
| OC[C@H]1O[C@@H](n2cnc3c(NCc4ccco4)ncnc32)[C@H](O)[C@@H]1O | 142 |
| CCC[C@@H]1CCCCN1 | 85 |
| COC(=O)[C@H]1[C@H]2C[C@H]3c4[nH]c5cc(OC)ccc5c4CCN3C[C@H]2C[C@@H](OC(=O)c2cc(OC)c(OC)c(OC)c2)[C@@H]1OC | 345 |
| COc1cc(O)cc(/C=C/c2ccccc2)c1 | 494 |
| Cl.O=C(O)C1=CCNCC1 | 111 |
| CN(C)CCCN1c2ccccc2Sc2ccccc21.Cl | 38 |
| O=C(Cc1ccccc1)NO | 95 |
| CN(C)c1ccc(C(=C2C=CC(=[N+](C)C)C=C2)c2ccc(N(C)C)cc2)cc1.[Cl-] | 43 |
| Cl.Cl.N=C(NCCCCCCNC(=N)NC(=N)Nc1ccc(Cl)cc1)NC(=N)Nc1ccc(Cl)cc1 | 25 |
| C[C@@H]1[C@H]2[C@H](O[C@@H]3O[C@H](CO)[C@@H](O)[C@H](O)[C@H]3O)OC=C(C(=O)O)[C@H]2C[C@@H]1O | 123 |
| COc1ccc(-c2cc(=O)c3c(O)cc(O[C@H]4O[C@H](CO[C@@H]5O[C@@H](C)[C@H](O)[C@@H](O)[C@H]5O)[C@@H](O)[C@H](O)[C@H]4O)cc3o2)cc1 | 121 |

| SMILES | NORMALIZED SGLT1 ACTIVITY (%) |
| --- | --- |
| CN1CCN(CCCN2c3ccccc3Sc3ccc(C(F)(F)F)cc32)CC1.Cl.Cl | 61 |
| CC(C)CCCC(C)[C@H]1CCC2C3CC=C4C[C@@H](O)CC[C@]4(C)C3CC[C@@]21C (stereo partly shown) | 120 |
| O=C1CN(/N=C/c2ccc(-c3ccc([N+](=O)[O-])cc3)o2)C(=O)[N-]1.[Na+] | 103 |
| Oc1cc(O)cc(/C=C/c2ccccc2)c1 | 39 |
| CC1(C)NC(=O)N(c2ccc([N+](=O)[O-])c(C(F)(F)F)c2)C1=O | 222 |
| O=C(O)c1cc(O)c(=O)c2c(O)c(O)ccc2c1 | 141 |
| CC(=O)O[C@@H]1C[C@@]2(C)[C@H](c3ccoc3)C[C@H]3O[C@]32[C@]2(C)C(=O)C(O)=C3C(C)(C)C(=O)C=C[C@]3(C)C12 (stereo partly shown) | 104 |
| Oc1c(Cl)cc(Cl)c2cccnc12 | 48 |
| Oc1ccc(Cl)c2cccnc12 | 208 |
| Cl.N=C(N)NC(=N)Nc1ccccc1 | 136 |
| CC(=O)Oc1ccccc1C(=O)O | 112 |
| CCS(=O)(=O)CCn1c([N+](=O)[O-])cnc1C | 123 |
| Oc1c(Br)cc(Br)c2cccnc12 | 50 |
| CC(=O)O[C@@H]1CC[C@@]2(C)C(CC[C@]3(C)C2CC=C2C4CC(C)(C)CC[C@]4(C(=O)O)CC[C@]23C)C1(C)C (stereo partly shown) | 141 |
| O=C(O)Cc1nn(Cc2ccc(Br)cc2F)c(=O)c2ccccc12 | 180 |
| Cc1ccc2c(Cl)cc(Cl)c(O)c2n1 | 100 |
| O=C([O-])CF.[Na+] | 96 |
| CC(CCc1ccccc1)NCC(O)c1ccc(O)c(C(N)=O)c1.Cl (stereo not shown) | 76 |
| COc1ccc2c(c1)OC/C(=C/c1ccc(O)c(O)c1)C2=O | 249 |
| COc1cc(/C=C/C(=O)O)ccc1O | 147 |
| CCOP(=S)(OCC)SCCSCC | 77 |

| SMILES | NORMALIZED SGLT1 ACTIVITY (%) |
| --- | --- |
| CC(=O)OCC1=C(C(=O)[O-])N2C(=O)[C@@H](NC(=O)Cc3cccs3)[C@H]2SC1.[Na+] | 140 |
| Nc1ccn(C2O[C@H](CO)[C@@H](O)[C@H]2O)c(=O)n1 (stereo partly shown) | 107 |
| Cc1nc2ccccn2c(=O)c1CCN1CCC(C(=O)c2ccc(F)cc2)CC1 | 129 |
| COc1cc(O)c(C(=O)c2ccccc2)cc1O | 235 |
| CCC(C)(C)C(=O)O[C@H]1C[C@@H](C)C=C2C=C[C@H](C)[C@H](CC[C@@H]3C[C@@H](O)CC(=O)O3)[C@H]21 | 96 |
| Cc1cc(C2CCCCC2)n(O)c(=O)c1.NCCO | 182 |
| CC[C@@H](CO)NCCN[C@@H](CC)CO.Cl.Cl | 90 |
| O=C(O)c1cn(C2CC2)c2cc(N3CCNCC3)c(F)cc2c1=O | 76 |
| Cc1cc(O)c2c(c1)C(=O)c1cc(O)cc(O)c1C2=O | 118 |
| Cl.Clc1ccc(C(OCCN2CCCCC2)c2ccccc2)cc1 (stereo not shown) | 37 |
| C1CCC(C(CC2CCCCN2)C2CCCCC2)CC1.O=C(O)/C=C\C(=O)O (stereo not shown) | 1 |
| Oc1ccc(Cl)cc1Cc1cc(Cl)ccc1O | 590 |
| Cl.Cl.NCCc1c[nH]cn1 | 140 |
| Nc1ccc(S(=O)(=O)NC(=O)c2ccccc2)cc1 | 100 |
| CCOc1nc2cccc(C(=O)OC(C)OC(=O)OC3CCCCC3)c2n1Cc1ccc(-c2ccccc2-c2nnn[nH]2)cc1 (stereo not shown) | 36 |
| N[C@@H](Cc1ccccc1)C(=O)N[C@@H](Cc1ccc(O)cc1)C(=O)O (H-Phe-Tyr-OH) | 112 |
| COc1ccc(C(=O)CC(=O)O)c2c1C=CC(C)(C)O2 | 115 |
| CNC(C)[C@@H]1CC[C@@H](N)[C@@H](OC2[C@@H](N)C[C@@H](N)[C@H](OC3OC[C@](C)(O)[C@H](NC)[C@H]3O)[C@H]2O)O1.O=S(=O)(O)O (stereo partly shown) | 95 |
| COc1cccc(OC)c1OCCNCC1COc2ccccc2O1.Cl (stereo not shown) | 72 |
